FBW7 act: human FBW7 E3 ligase activation, primary screen. Q969H0. AlphaScreen FBW7–phospho-cyclin E peptide binding, activator screen. normalized activity (activation), % at 26.1 µM. actives 0.13% (n = 650,000). AID 1259310; in the data active = normalized activity above about 1.9%;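 note: purified mutant Fbw7 with reduced substrate affinity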
Target sequence (Q969H0 whole entry, looked up): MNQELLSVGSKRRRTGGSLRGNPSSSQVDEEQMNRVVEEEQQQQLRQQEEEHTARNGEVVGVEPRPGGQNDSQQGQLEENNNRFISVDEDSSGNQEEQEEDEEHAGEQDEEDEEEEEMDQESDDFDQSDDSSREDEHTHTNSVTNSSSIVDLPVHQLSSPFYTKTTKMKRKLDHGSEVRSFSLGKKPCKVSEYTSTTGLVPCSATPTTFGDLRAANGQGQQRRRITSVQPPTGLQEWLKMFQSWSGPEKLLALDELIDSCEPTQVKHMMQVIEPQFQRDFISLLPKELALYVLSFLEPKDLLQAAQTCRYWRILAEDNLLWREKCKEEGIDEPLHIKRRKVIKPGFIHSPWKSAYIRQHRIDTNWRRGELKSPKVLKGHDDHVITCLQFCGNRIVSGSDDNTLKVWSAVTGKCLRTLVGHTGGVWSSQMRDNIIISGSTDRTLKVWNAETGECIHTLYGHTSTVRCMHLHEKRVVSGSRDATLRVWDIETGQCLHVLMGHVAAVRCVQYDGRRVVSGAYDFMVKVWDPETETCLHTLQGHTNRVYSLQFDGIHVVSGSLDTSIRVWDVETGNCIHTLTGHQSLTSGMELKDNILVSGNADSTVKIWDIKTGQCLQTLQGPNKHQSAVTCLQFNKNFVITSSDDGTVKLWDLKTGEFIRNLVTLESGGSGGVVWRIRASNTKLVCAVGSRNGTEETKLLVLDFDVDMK
TEAD-YAP block: TEAD-YAP interaction inhibition | HEK-TIYL cells, TEAD-Gal4/YAP UAS-luciferase luminescence | inhibition, % at 9.12 µM | actives 1.4% (n = 640,000) | AID 1259422; in the data active = inhibition above about 32%
GPR151 ag: human GPR151 activation; actives 1% (n = 650,000); Q8TDV0; PathHunter beta-arrestin GPR151 cells, luminescence; AID 1508602; activation, % at 11.2 µM; in the data active = activation above about 4.9%
MITF primary: inhibitors of human MITF; inhibition, % at 2.6 µM; AlphaScreen MITF homodimerization, bead proximity signal; actives 0.91% (n = 650,000); O75030; in the data active = inhibition above about 50%
Numbers stand for hits; – = inactive. In the library only some 3.5% were active in any assay of this set; here they are far more common.

SMILES	FBW7 act	TEAD-YAP block	GPR151 ag	MITF primary
Cc1cc(Br)ccc1OCC(=O)N1CCC(C)CC1	–	–	–	–
Cc1cc(C)c(S(=O)(=O)N(CC(=O)NCc2cccnc2)C2CCCCC2)c(C)c1	–	–	–	–
Cc1ccc(C)c(-c2csc(-c3ccncc3)n2)c1	–	–	–	–
Cc1cc(Br)cc(/C=N\NC(=O)c2ccc(N)cc2)c1O	–	65.5	–	–
CCCCc1ccc(C(=O)Nc2cc3ccccc3oc2=O)cc1	–	55	–	–
COc1cc(Nc2nccn3c(-c4ccco4)cnc23)cc(OC)c1OC	–	57	–	–
O=C(c1ccccc1)N1CCN(c2nc(-c3ccccc3)c3cc(Cl)ccc3n2)CC1	1.9	–	–	–
CCOC(=O)C1=C(c2ccccc2)NC(SC)=C(C#N)C1c1cccnc1 (configuration not stated)	–	–	–	–
COc1cccc(C(=O)/C=C\Nc2ccc(OC)cc2OC)c1	–	80	–	–
Cc1ccccc1-c1nc(-c2ccc(NC(=O)Cn3cc([N+](=O)[O-])cn3)cc2)no1	–	–	–	–
COc1ccc2c(c1)CC(C(=O)Nc1cc3cc(-c4ccncc4)ccc3cn1)CO2 (configuration not stated)	–	59	–	–
CCN1/C(=C/c2ccc3cc(C)ccc3[n+]2C)Sc2ccccc21	–	75.8	–	–
CCCn1ccc2c(OCC(=O)Nc3ccc(OC)c(OC)c3)cccc2c1=O	–	38	–	–
Oc1ccc(CCNc2nc(NC3CCC(O)CC3)nc3c2ncn3-c2ccsc2)cc1 (configuration not stated)	–	48	–	–
CCOC(=O)CN(C(=O)CCl)c1ccc(F)cc1	–	77.5	–	–
OCCNc1nc(N2CCN(c3ccccn3)CC2)nc2c1ncn2-c1ccccc1	–	42	–	–
CNC(=O)/C(C#N)=C/c1ccc(-c2ccc(Cl)c(Cl)c2)o1	1.9	–	–	–
N#Cc1c(/N=C\c2ccc(O)cc2O)sc2c1CCCC2	–	–	–	–
CCOc1ccccc1NC(=O)C(=O)N/N=C/c1cccc(Cl)c1Cl	–	–	–	–
Cc1ccccc1Cc1c(C)nc2c(C(=O)N3CCN(c4ccccn4)CC3)cnn2c1C	–	–	–	–
CCCSc1nnc(NC(=O)c2cccc(OC)c2)s1	–	–	–	–
O=C(/C=C/Nc1ccc(Cl)cc1)c1ccccc1	–	35	–	–
COc1cccc(CC(=O)NCC2CCC3(CCN(Cc4ccccn4)CC3)O2)c1 (configuration not stated)	–	–	–	–
Oc1cccc(-c2cnn3c(NCC4CC4)ccnc23)c1	–	98	–	–
C=CCOc1ccc(C(Nc2ccccn2)c2ccc3cccnc3c2O)cc1 (configuration not stated)	–	86	–	55
SMILES	FBW7 act	TEAD-YAP block	GPR151 ag	MITF primary
COCCNc1ccc2ncc(-c3cccc(C(N)=O)c3)n2n1	–	–	–	–
CC(C)(C)c1ccc(S(=O)(=O)Nc2ccc(Cl)c(C(N)=O)c2)cc1	–	–	–	–
CCCC[n+]1ccccc1/C=C1\Sc2ccccc2N1CC	–	88.7	–	–
CC[n+]1c(/C=C2\Sc3ccccc3N2C)ccc2ccc(C)cc21	–	77.2	–	–
COc1cccc(NC(=O)c2ccc(F)c(S(=O)(=O)N(C)Cc3ccccc3)c2)c1	–	–	–	–
COc1ccc(-n2cc(-c3ccc(Cl)cc3)[n+]3c2SCCC3)cc1	–	–	–	–
CC1(C)CC(=O)C=C(NNC(=O)/C(=C/c2ccccc2)CCO)C1	1.9	–	–	–
COc1cccc(CSc2nc3ccncc3[nH]2)c1	–	69	–	–
CC1(C)CC(=O)N(CC(=O)N2CCCCCC2)c2ccccc2S1	–	–	–	–
COc1ccccc1/C=N/NC(=O)c1cc(-c2ccc(C)cc2)n[nH]1	–	–	–	–
O=C(COC(=O)c1ccc(F)c(S(=O)(=O)N2CCOCC2)c1)c1ccc(Cl)cc1	–	–	–	–
c1coc(-c2nc3ccccn3c2Nc2ccc3c(c2)OCCO3)c1	–	41	–	–
CC(C)N(Cc1nc(-c2ccccc2)no1)C(=O)c1ccccc1F	–	–	–	–
NS(=O)(=O)c1ccc2oc3cc([N+](=O)[O-])ccc3c2c1	–	–	–	–
Cc1ccc(/C=C2/CN(C)C/C(=C/c3ccc(C)o3)C2=O)o1	–	–	–	–
C/C(=N\N=C1/NC(=O)C(C)S1)c1ccc(C)cc1 (configuration not stated)	–	47	–	–
Cc1nc2scc(-c3ccc(Br)cc3)c2c(=O)o1	–	–	–	–
CN(C)c1ccc(/C=C/c2ccc3ccccc3n2)cc1	–	93	–	–
Cc1nc(C(=O)N2CCCC(c3nc(-c4ccncc4)ncc3-c3ccccc3)C2)cs1 (configuration not stated)	–	54	–	–
CSc1ccccc1C(=O)Nc1sc2c(c1C#N)CCN(C(C)=O)C2	–	45.9	–	–
CN(CCc1ccccn1)c1nc2nonc2nc1NCc1ccccc1	–	–	–	–
O=C(O)CCCC(=O)Nc1cccc(Cl)c1	–	–	–	–
CCc1nnc(NC(=O)c2ccc(OC)cc2)s1	–	40.5	–	–
O=C(NCCOc1ccccc1)c1csc(Nc2ccc(N3CCOCC3)cc2)n1	–	39.4	–	–
NC(=O)c1ccccc1Nc1cc(NC(=O)Cc2ccc3c(c2)OCO3)ncc1C(F)(F)F	–	100.0	–	–
SMILES	FBW7 act	TEAD-YAP block	GPR151 ag	MITF primary
Cc1cccc(NC(c2ccccc2F)c2ccc3cccnc3c2O)n1 (configuration not stated)	–	–	–	–
Cc1ccc(CN2CCN3C(=O)[C@@H](CC(C)C)NC(=O)[C@H]3C2)s1	–	–	–	–
CC1(C)CC(=O)C=C(NNC(=O)Cc2ccccc2)C1	–	–	–	–
C[C@H](c1ccccc1)n1c(=O)[nH]c2ncc(-c3ccc(C(=O)N4CCN(C)CC4)cc3)nc21	–	–	–	–
CCOCCOC(=O)c1ccc(NC(=O)c2ccc(Cl)cc2)cc1	–	–	–	–
O=C(Nc1cc([N+](=O)[O-])ccc1F)c1cccc(F)c1	–	34	–	–
CCOC(=O)c1cccc(NC(=O)CCC2CCCCC2)c1	2.1	–	–	–
COc1ccc(-c2nc(C(N)=O)c3[nH]c(=O)n(-c4ccccc4OC)c3n2)cc1OC	–	32.2	–	–
CSc1ccc(C(Nc2ccccn2)c2ccc3cccnc3c2O)cc1 (configuration not stated)	–	78	–	–
C=CCn1c(Sc2ccc([N+](=O)[O-])cn2)nnc1-c1ccc(OC)cc1	–	48	–	–
COc1ccc(OC)c(S(=O)(=O)Nc2ccc(C(=O)O)cc2)c1	–	–	–	–
CCC(=O)Nc1ccc(NC(=S)NC(=O)/C=C/c2ccco2)cc1	–	–	–	–

Compound activity deposited in PubChem BioAssay by The Scripps Research Institute Molecular Screening Center.
